Inconclusive results are not listed. Activity calls are given as the source filed them. The call rests on the fitted dose curve; in most records, active means well fitted cell-killing curve with a large enough effect; inconclusive means small, poorly fitted or top-dose-only effect, or effect the other way; inactive means no such curve, though single readings can be large or run the other way.
Potency means the concentration at half of the fitted maximal effect.

The nature of this experiment: Quantitative High-Throughput drug screen in 47 multiple myeloma cell lines against the NCATS MIPE library collection: KMS28PE_JCRB cell viability assay (AID 1918983). Further: nearly all actives have a fitted effect of over 35% in size. Conditions: KMS28PE multiple myeloma viability, CellTiter-Glo ATP, 48 h; series mostly up to 45.8 µM; viability, % of DMSO control: at the top concentration. An excerpt: PI: Beverly A. Mock Ph.D.
Laboratory of Cancer Biology and Genetics,
Center for Cancer Research, National Cancer Institute,
National Institute of Health, Bethesda, Maryland
Drug resistance and disease progression are common in multiple myeloma (MM) patients, underscoring the need for new therapeutic combinations. […] We hypothesized that effective combinations would reduce MYC expression and enhance p16 activity. […] These preclinical data identify potentially useful drug combinations for evaluation in drug-resistant MM and reveal potential mechanisms of combined drug sensitivity.
Described herein is the primary MIPE qHTS used to cherrypick compounds. Validated compounds were then further tested for potential synergistic activiy.
[1] Peat TJ, Gaikwad SM, Dubois W, Gyabaah-Kessie N, Zhang S, Gorjifard S, Phyo Z, Andres M, Hughitt VK, Simpson RM, Miller MA, Girvin AT, Taylor A, Williams D, D'Antonio N, Zhang Y, Rajagopalan A, Flietner E, Wilson K, Zhang X, Shinn P, Klumpp-Thomas C, McKnight C, Itkin Z, Chen L, Kazandijian D, Zhang J, Michalowski AM, Simmons JK, Keats J, Thomas CJ, Mock BA. Drug combinations identified by high-throughput screening promote cell cycle transition and upregulate Smad pathways in myeloma. Cancer Lett. 2023 Aug 1;568:216284. doi: 10.1016/j.canlet.2023.216284. Epub 2023 Jun 24. PMID: 37356470; PMCID: PMC10408729.
SEQUENCE No. (e.g., 1, 2, 3, etc.); […] (e.g., Cells, Incubation, Reagent, etc.); VALUE and DESCRIPTION.
1; Cells; 5 uL; white, solid bottom 1536-well Greiner assay plate.
2; Compounds; 23 nL; Kalypsis pin tool (Wako USA) equipped with a 1536-well pin head to transfer to the assay plates.
3; Incubation; 48 hours; 37C incubation.
4; Reagent;5uL; CellTiter Glo (Promega).
5; Detector; 425V; Luminescence; Viewlux PerkinElmer.
NOTES (numbers refer to Sequence numbers above)
1. The cell-based screening methods employed in this study were like those previously published. Briefly, the corresponding myeloma cell lines were screened in 1,536-well plates with 500 cells, 5-uL per well for inhibition of cell viability (assessed by measuring ATP levels with CellTiterGlo).
2. NCATS MIPE 4.0 library of approved and investigational drugs were added using the Kalypsis pin tool. Wells treated with DMSO only for 100% viability and media only for 0% viability were used as controls.
3. The assay plates were covered and incubated for 48 hours in a 37C, 5% CO2 incubator with controlled humidity.
4. After 48 hours, CellTilter-GloTM luminescent substrate mix (Promega) reagent was added to the assay plate and plates we incubated for 5 min at room temperature.
5. Signal was measured as median relative luminescence units on a ViewLux (PerkinElmer) multiplate reader.
[1] Heske CM, Davis MI, Baumgart JT, Wilson K, Gormally MV, Chen L, Zhang X, Ceribelli M, Duveau DY, Guha R, Ferrer M, Arnaldez FI, Ji J, Tran HL, Zhang Y, Mendoza A, Helman LJ, Thomas CJ. Matrix Screen Identifies Synergistic Combination of PARP Inhibitors and Nicotinamide Phosphoribosyltransferase (NAMPT) Inhibitors in Ewing Sarcoma. Clin Cancer Res. 2017 Dec 1;23(23):7301-7311. doi: 10.1158/1078-0432.CCR-17-1121. Epub 2017 Sep 12. PMID: 28899971; PMCID: PMC6636827.
Turning to `COc1cc(C(C)C)c(Oc2cnc(NC(CO)CO)nc2N)cc1I`, the “viability, % of DMSO control” value is 157% (inactive).
For `Cc1cnc(Nc2ccc(CN3CCOCC3)cc2)nc1Nc1cccc(S(=O)(=O)NC(C)(C)C)c1`, the Potency is 9.35 µM (active).
Regarding `C[C@H]1C[C@H]2[C@@H]3CCC4=CC(=O)C=C[C@]4(C)[C@@H]3C(=O)C[C@]2(C)[C@@]1(O)C(=O)CO`, the “viability, % of DMSO control” value is 116% (inactive).
For `CCOC(=O)N1CCN([N+]([O-])=NOc2ccc([N+](=O)[O-])cc2C#N)CC1`, the Potency is 1.18 µM (active).
As to `C=CC1=C(C(=O)O)N2C(=O)[C@@H](NC(=O)C(=NO)c3csc(N)n3)[C@H]2SC1`, the “viability, % of DMSO control” value is 133% (inactive).
The same measure, in the same setting: under `CC(=O)N[C@@H]1[C@H](O[C@@H]2c3ccc(c(Cl)c3)Oc3cc4cc(c3O[C@H]3O[C@H](CO)[C@@H](O)[C@H](O)[C@H]3NC(=O)CCCCCCCC(C)C)Oc3ccc(cc3Cl)C[C@H]3NC(=O)[C@H](N)c5ccc(O)c(c5)Oc5cc(O)cc(c5)[C@H](NC3=O)C(=O)N[C@H]4C(=O)N[C@H]3C(=O)N[C@@H]2C(=O)N[C@@H](C(=O)O)c2cc(O)cc(O[C@H]4O[C@H](CO)[C@@H](O)[C@H](O)[C@H]4O)c2-c2cc3ccc2O)O[C@H](CO)[C@@H](O)[C@@H]1O` stands 118% (inactive).
Regarding `COc1cc(OC)c(C=CS(=O)(=O)Cc2ccc(OC)c(NCC(=O)O)c2)c(OC)c1`, the Potency is 0.469 µM (active).
Consider `c1cc(CN2CCCNCCNCCCNCC2)ccc1CN1CCCNCCNCCCNCC1`, for which the “viability, % of DMSO control” value is 129% (inactive).
As for `CC(C)c1cnn2c(NCc3ccccc3)cc(NCCCCCCN)nc12`, the Potency was 14.8 µM (active).
On to `CCCNS(=O)(=O)Nc1ncnc(OCCOc2ncc(Br)cn2)c1-c1ccc(Br)cc1`, for which the “viability, % of DMSO control” value is 124% (inactive).
Still for that read-out and setting: then `COc1ccc(CCC(=O)c2c(O)cc(O[C@@H]3O[C@H](CO)[C@@H](O)[C@H](O)[C@@H]3O[C@@H]3O[C@@H](C)[C@H](O)[C@@H](O)[C@@H]3O)cc2O)cc1O`, with 117% (inactive); and `CC(=O)O[C@]1(C(C)=O)CC[C@H]2[C@@H]3C=C(C)C4=CC(=O)CC[C@]4(C)[C@@H]3CC[C@@]21C`, with 117% (inactive).
For the compound `CC(C)(N)c1ccc(-c2nc3ccccc3nc2-c2ccccc2)cc1`, the Potency is 18.7 µM (active).
Same read-out and setting: under `COc1cc2c(Nc3ccc(Cl)c(Cl)c3F)ncnc2cc1OCC1C[C@@H]2CN(C)C[C@H]2C1` stands 16.6 µM (active); under `C=CCNc1c(O)cc2c(O)c1C[C@@H](C)C[C@H](OC)[C@@H](O)[C@@H](C)C=C(C)[C@H](OC(N)=O)[C@@H](OC)C=CC=C(C)C(=O)N2`, 0.418 µM (active).
On to `CC[C@@]1([C@@H]2O[C@@H]([C@H]3O[C@@](O)(CO)[C@H](C)C[C@H]3C)C[C@H]2C)CC[C@H]([C@]2(C)CC[C@]3(C[C@H](O)[C@@H](C)[C@@H]([C@@H](C)[C@@H](OC)[C@H](C)C(=O)O)O3)O2)O1`, for which the Potency was 0.512 µM (active).
`O=C(O)CCCCC(CCSCc1ccccc1)SCc1ccccc1` (stereo not given): the “viability, % of DMSO control” value was 137% (inactive).
The same measure, in the same setting: under `C[N+](C)([O-])CCNc1ccc(NCC[N+](C)(C)[O-])c2c1C(=O)c1c(O)ccc(O)c1C2=O` stands 181% (inactive); under `CC[C@H](CC[C@@H](C)[C@H]1CC[C@H]2[C@@H]3CC=C4C[C@@H](O)CC[C@]4(C)[C@@H]3CC[C@]12C)C(C)C`, 122% (inactive).
With `C[C@H]1[C@@H](OC(=O)CCC(=O)O)O[C@@H]2O[C@@]3(C)CC[C@@H]4[C@H](C)CC[C@@H]1[C@@]24OO3`, the Potency was 5.26 µM (active).
On the same count and under the same terms, under `COc1cc(N2CCC(C(N)=O)CC2)ccc1Nc1nc(N)c(Cl)c(Nc2ccccc2S(=O)(=O)C(C)C)n1` stands 0.743 µM (active).
Regarding `COc1cc(C)c(C=CC(C)=CC=CC(C)=CC(=O)O)c(C)c1C`, the “viability, % of DMSO control” value is 114% (inactive).
Same read-out and setting: under `Cc1ccc(O)c(C(CCN(C(C)C)C(C)C)c2ccccc2)c1` (stereo not given) stands 105% (inactive).
As to `CCNC(=O)c1cc2c(-c3cc(OCCN4CCCC4)c(Cl)cc3Cl)nc(N)nc2s1`, the Potency was 1.87 µM (active).
On the same count and under the same terms, under `CC(C)C[C@H](NC(=O)CNC(=O)c1cc(Cl)ccc1Cl)B1OC(=O)CC(CC(=O)O)(C(=O)O)O1` (stereo not given in full) stands 0.0526 µM (active).
On the same count and under the same terms, under `O=C1NC(=O)[C@@H](c2cn3c4c(cccc24)CCC3)[C@H]1c1c[nH]c2ccccc12` stands 0.833 µM (active); under `CC(C=CC1=C(C)CCCC1(C)C)=CC=CC(C)=CC(=O)Nc1ccc(O)cc1`, 21.5 µM (active).
The same measure, in the same setting: under `C=CC(=O)Nc1ccc2ncnc(Nc3ccc(OCc4cccc(F)c4)c(Cl)c3)c2c1` stands 2.64 µM (active); under `O=c1[nH]c(=O)n([C@H]2C[C@@H](O)[C@@H](CO)O2)cc1F`, 20.9 µM (active); under `C=C1C(=CC=C2CCC[C@]3(C)[C@@H]([C@H](C)CCCC(C)(C)O)CC[C@@H]23)C[C@@H](O)C[C@@H]1O`, 33.2 µM (active).
With `Nc1ccc(C(=O)Nc2cccc(-c3nc(N4CCOCC4)c4oc5ncccc5c4n3)c2)cn1`, the Potency is 26.4 µM (active).
Take `NC(=O)Nc1sc(-c2ccc(F)cc2)cc1C(N)=O`: the Potency is 18.7 µM (active).
On the same count and under the same terms, under `C[C@]12CC[C@@H]3c4ccc(O)cc4CC[C@H]3[C@H]1CC[C@H]2O` stands 29.6 µM (active).
For `C[C@]12CCC(=O)C=C1[C@@H]1CC1[C@H]1[C@H]3[C@@H]4C[C@H]4[C@@]4(CCC(=O)O4)[C@@]3(C)CC[C@H]12` (stereo not given in full), the “viability, % of DMSO control” value was 110% (inactive).
Consider `O=C(C=CC#Cc1cccc(NS(=O)(=O)c2ccccc2)c1)NO`, for which the Potency was 1.87 µM (active).
In the case of `COc1ccnc2[nH]cc(C(=O)C(=O)N3CCN(C(=O)c4ccccc4)C[C@@H]3C)c12`, the “viability, % of DMSO control” value was 115% (inactive).
On to `NC(=O)c1ncn([C@@H]2O[C@H](CO)[C@@H](O)[C@@H]2O)c1N`, for which the “viability, % of DMSO control” value was 173% (inactive).
As to `CC1(C)O[C@@H]2C[C@H]3[C@@H]4CCC5=CC(=O)C=C[C@]5(C)[C@@H]4[C@@H](O)C[C@]3(C)[C@]2(C(=O)CO)O1`, the “viability, % of DMSO control” value is 135% (inactive).
The same measure, in the same setting: under `CC1(C)CC(O)CC(C)(C)N1[O]` stands 132% (inactive).
In the case of `CCOc1cc2ncc(C#N)c(Nc3ccc(OCc4ccccn4)c(Cl)c3)c2cc1NC(=O)C=CCN(C)C`, the Potency was 13.2 µM (active).
